In PubChem BioAssay:
Activity calls are given as the source filed them.

experiment: changes in parasitized red cell lysis, either direction – P. falciparum Indochina, OD700, 3 h, PSAC antagonist project, primary screen (AID 1156); settings: P. falciparum-infected erythrocytes, osmotic lysis, higher = more signal, called active from +8 up or from −8 down

z-score, inactive:
COC(=O)c1nc2oc1CC[C@@H](CO)NC(=O)N(C)Cc1cnnn1C[C@H](Cc1ccccc1)NC2=O 1.2, COCCOC(=O)N1C(=O)[C@@]2(c3cc(C#CC4=CCCCC4)ccc31)[C@H](c1ccc(OCCO)cc1)N1[C@H](c3ccccc3)[C@H](c3ccccc3)OC(=O)[C@H]1[C@@H]2C(=O)N1CCN(c2ncccn2)CC1 -0.146, CC(C)(C)OC(=O)CC[C@]1(C(=O)NCC(O)CO)N=C(c2ccc(OCCCO)cc2)O[C@H]1c1ccccc1 (stereo not given in full) 2.61, O=C1O[C@H](c2ccccc2)[C@H](c2ccccc2)N2[C@H]1[C@@H](C(=O)Nc1nc3ccccc3s1)[C@]1(C(=O)Nc3ccccc31)[C@H]2c1ccc(OCCO)cc1 0.458, C=CC[C@]1(C(=O)NCCN2CCOCC2)N=C(c2ccc(OCCCO)cc2)O[C@H]1c1ccccc1CN=[N+]=[N-] 2.57, COCCCNC(=O)[C@@]1(Cc2ccccc2CN=[N+]=[N-])N=C(c2ccc(OCCCO)cc2)O[C@H]1c1ccccc1 0.697, CN(C)C(=O)[C@@]1(CCS(=O)(=O)c2ccccc2)N=C(c2ccc(OCCCO)cc2)O[C@H]1c1ccccc1 0.873, CCOC(=O)C1CCCCN1 (stereo not given) -0.965, C=C(/C(=C/C[C@H](OC(=O)c1ccncc1)c1ccc(CO)o1)c1cc(C(=O)OC)ccc1OC)C(C)C 1.25, COC(=O)[C@@]1(Cc2ccccc2)[C@H]2c3cc(C(=O)N(C)C)n(CCN4CNCC4=O)c3C[C@H]2CN1C(=O)c1ccccc1 0.307
